These results are taken from PubChem BioAssay (NCI).

The panel holds about 83,000 compounds, 20% with a hit somewhere; the sample as a whole holds those more often.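 Single-concentration screen, 48 h exposure, 96-well plates. Endpoint: percent growth. Below 10 = active.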 Values without a mark were called inactive. Active and inactive are the calls of the source.

Common to all, as to test: NCI-60 one-dose screen, 48 h (100 = growth as untreated, 0 = no growth, -100 = all killed)
Common to all, as to conditions: 10 µM unless noted

For experiment [1], the system named is SK-MEL-2 melanoma.
The test system of experiment [2] is EKVX NSCLC.
For experiment [3], the system named is SN12C renal.
The test system of experiment [4] is UO-31 renal.
Experiment [5] has as its system TK-10 renal.
The test system of experiment [6] is ACHN renal.
Experiment [7] has as its system CAKI-1 renal.
In experiment [8] the test system is A498 renal.
Experiment [9] deals with CCRF-CEM leukemia.
In experiment [10] the test system is MOLT-4 leukemia.
Experiment [11] relates to SR leukemia.
The subject of experiment [12] is OVCAR-8 ovarian.
Experiment [13] has as its system OVCAR-5 ovarian.
Experiment [14] has as its system OVCAR-4 ovarian.
The test system of experiment [15] is SK-OV-3 ovarian.
Experiment [16] concerns OVCAR-3 ovarian.
In experiment [17] the test system is HS 578T breast.
The subject of experiment [18] is NCI/ADR-RES ovarian.
The test system of experiment [19] is RPMI-8226 leukemia.
The test system of experiment [20] is IGROV1 ovarian.

For the compound `O=C1c2cccc3c(-c4ccc(-c5nc6c7ccccc7c7ccccc7c6[nH]5)cc4)ccc(c23)C(=O)N1CCN1CCNCC1`, the growth in experiment [1] was 105%; in experiment [2] it was 97%; in experiment [3], 93.4%; in [4], 94.2%; in experiment [5], 104%; in [6], 71.7%. The growth is 91.4% in experiment [7]; 107% in experiment [8]; 37.5% in [9]; 53.4% in experiment [10]; 5.99% (active) in experiment [11]; 20.2% in experiment [12]. In addition, the growth is 108% in [13]; -23.2% (active) in experiment [14]; 102% in experiment [15]; 91.5% in [16]; 108% in [17]; 57.8% in experiment [18].
Turning to `COc1cccc(-c2nc3sccn3c2-c2ccnc(NCCNS(=O)(=O)c3c(Cl)cccc3Cl)c2)c1`, the growth is 74.6% in [1]; 55.6% in [2]; 60.5% in experiment [3]; 24.1% in [4]; 68.5% in experiment [5]; 44% in experiment [6]. Besides, the growth in experiment [7] is 36.3%; in experiment [8] it was 48.6%; in [9], 31.1%; in experiment [10] it was 33.7%; in experiment [19], 15.1%; in experiment [12] it was 39%. The growth in experiment [13] is 90.9%; in experiment [14], 59.7%; in experiment [15], 89.5%; in experiment [20] it was 57.2%; in experiment [16] it was 70.8%; in experiment [17], 87.8%. For the same compound, the growth in [18] is 36.6%.
Consider `Cc1cccc(-c2cc(O)c(C(=O)N3CCOCC3)s2)c1`, for which the growth in [1] was 28.5%; in [2], 58.6%; in experiment [3] it was 49.1%; in [4] it was 58.3%; in experiment [5], 61.7%; in experiment [6] it was 60.6%. The growth was 47.5% in experiment [7]; 26.7% in experiment [8]; 35.5% in experiment [9]; 21.6% in experiment [10]; 41.7% in experiment [19]; 46% in experiment [12]. The growth in experiment [13] is 92.1%; in experiment [14], 77.3%; in experiment [15] it was 41.7%; in experiment [20], 50%; in [16], 15%; in experiment [17], 53.8%. For the same compound, the growth in experiment [18] was 6.7% (active).
Turning to `O=C1/C(=C/c2ccc([N+](=O)[O-])cc2)COc2ccc(O)c(O)c21`, the growth in experiment [1] was 85.5%; in [2] it was 41.3%; in [3] it was -47.3% (active); in experiment [4] it was -98.6% (active); in experiment [5], -8.97% (active); in [6], -77.5% (active). In addition, the growth in [7] is -53.1% (active); in experiment [8], 86.3%; in experiment [9], -2.51% (active); in [10], -1.02% (active); in [11], -1.74% (active); in experiment [12], 14.2%. The growth in experiment [13] is -68.6% (active); in experiment [14], 6.56% (active); in experiment [15], 89.2%; in experiment [20], -40% (active); in [16], -88.2% (active); in experiment [17], 4.58% (active). Besides, the growth in experiment [18] was 11.1%.
With `CCCCS(=O)(=O)Oc1ccc(-c2nc(C)c(C(=O)OCC)s2)cc1C=O`, the growth was 97.2% in experiment [1]; 92.1% in [2]; 57.1% in experiment [3]; 57.7% in [4]; 68.8% in experiment [5]; 62.7% in experiment [6]. Moreover, the growth in [7] is 63.7%; in experiment [8], 77.5%; in experiment [9], 15.3%; in experiment [10], 32.1%; in experiment [11], -14.3% (active); in [13], 94.5%. The growth in experiment [14] was 75.2%; in [15], 109%; in experiment [20], 42.6%; in [16], 65%; in experiment [17], 63.6%; in [18], 69%.
With `COc1ccc(/C(C)=C(\c2ccc(Cl)cc2)c2ccc(OCCN3CCCCC3)cc2)cc1F`, the growth in experiment [1] is 64.1%; in experiment [2], 47.7%; in experiment [3], 47.4%; in experiment [4], 11.6%; in experiment [5], 68.7%; in [6] it was 59.2%. The growth is 17.8% in experiment [7]; 76% in experiment [8]; 31% in experiment [9]; 23.8% in experiment [10]; -25.2% (active) in [11]; 59.5% in experiment [12]. The growth in experiment [13] was 51.5%; in [14] it was 29.1%; in experiment [15], 63%; in experiment [20] it was 46.2%; in experiment [16], 51%; in experiment [18] it was 63%.
In the case of `O=C(O)c1ccc(CO)o1`, the growth was 92.3% in experiment [1]; 105% in [2]; 104% in [3]; 97.7% in [4]; 103% in [5]; 105% in [6]. Also, the growth in [7] is 102%; in experiment [8], 114%; in [9] it was 106%; in experiment [10] it was 100%; in [11] it was 100%; in [12] it was 95.5%. Besides, the growth in experiment [13] is 108%; in experiment [14], 98.3%; in [15], 116%; in experiment [20], 109%; in [16], 112%; in [17] it was 106%. For the same compound, the growth in [18] was 116%.
